This is one part of a sample in which hits are shown more often than they occur.
VDR inh = blocks the human vitamin D receptor; P11473; VDR-SRC2-3 peptide fluorescence polarization, 2 h; Potency, µM, for the others: max response, negative = inhibition, hits mostly inhibitors; 400,000 tested, 0.93% active; AID 504847; note: % is set by controls: 0 for no effect and ±100 for the full control effect
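Reagent solutions, kept cold and dark, are dispensed first; compounds are then pinned in at 23 nl, plates briefly spun, and incubated 2 h at ambient temperature. Inhibition of VDR–SRC2-3 peptide binding is read by fluorescence polarization.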
Sfp PPTase inh = Sfp phosphopantetheinyl transferase inhibition; Q9F4F7; Biochemical Sfp PPTase activity, qHTS; Potency, µM, for inactives: largest response in the series, negative = inhibition, usual class: inhibitors; 310,000 tested, 3.5% active; AID 1490;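 note: the enzyme is Sfp with the accession as filed and its product quenches rhodamine fluorescence; 0% = enzyme reaction without inhibitor and -100% = no enzyme wells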
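Fluorescence-quenching assay: 15 nM Sfp-PPTase preincubated 15 min at room temperature with compound, then 5 uM rhodamine-CoA and 12.5 uM BHQ-2-labelled YbbR peptide added. Fluorescence (ex 525/em 598 nm) read at start and after 30 min; difference gives rate.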
Glioma ERSR ind = inducers of ER stress response in human glioma cells | 420,000 tested, 0.02% active | U87-MG GRP78 promoter luciferase reporter, 16 h | Potency, µM, inactives show at the top dose activation, actives largely listed as activators | AID 602332; note: series mostly up to about 76 µM; % of control where 0% means no effect; nearly all actives have a fitted effect of over 35% in size
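Stably transfected U87-MG human glioma cells carrying a GRP78-based luminescent sensor were seeded at 1000 cells/well, pin-dosed with compounds and incubated 16 h. Luciferase reagent was then added, and end-point luminescence was read after 10 min at room temperature.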
G9a block = inhibitors of human histone lysine methyltransferase G9a; G9a H3K9 monomethylation, AlphaScreen, 2 h; Potency, µM (top dose mostly 102 µM), without a hit: at the highest dose activity, negative = inhibition, most hits filed as inhibitors; Q96KQ7; 350,000 tested, 8.8% active; AID 504332; note: % is set by controls: 0 for no effect and ±100 for the full control effect; nearly all actives have a fitted effect of over 75% in size
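Readings reflect AlphaScreen signal from monomethyl-H3K9 antibody detection. HMT at 20 nM; substrate b-H3K9 500 nM; cofactor SAM 20 uM; 2 h RT reaction; compounds tested as titrations in qHTS with 15 min preincubation.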
12-LOX inh = inhibitors of human 12S-lipoxygenase ALOX12. purified 12hLO, xylenol orange hydroperoxide absorbance. Potency, µM (top dose mostly 108 µM), inactives show at the top dose activity change, negative = inhibition, hits mostly inhibitors. 580,000 tested, 1.1% active; note: % is set by controls: 0 for no effect and ±100 for the full control effect
Target sequence (P18054 whole entry, looked up): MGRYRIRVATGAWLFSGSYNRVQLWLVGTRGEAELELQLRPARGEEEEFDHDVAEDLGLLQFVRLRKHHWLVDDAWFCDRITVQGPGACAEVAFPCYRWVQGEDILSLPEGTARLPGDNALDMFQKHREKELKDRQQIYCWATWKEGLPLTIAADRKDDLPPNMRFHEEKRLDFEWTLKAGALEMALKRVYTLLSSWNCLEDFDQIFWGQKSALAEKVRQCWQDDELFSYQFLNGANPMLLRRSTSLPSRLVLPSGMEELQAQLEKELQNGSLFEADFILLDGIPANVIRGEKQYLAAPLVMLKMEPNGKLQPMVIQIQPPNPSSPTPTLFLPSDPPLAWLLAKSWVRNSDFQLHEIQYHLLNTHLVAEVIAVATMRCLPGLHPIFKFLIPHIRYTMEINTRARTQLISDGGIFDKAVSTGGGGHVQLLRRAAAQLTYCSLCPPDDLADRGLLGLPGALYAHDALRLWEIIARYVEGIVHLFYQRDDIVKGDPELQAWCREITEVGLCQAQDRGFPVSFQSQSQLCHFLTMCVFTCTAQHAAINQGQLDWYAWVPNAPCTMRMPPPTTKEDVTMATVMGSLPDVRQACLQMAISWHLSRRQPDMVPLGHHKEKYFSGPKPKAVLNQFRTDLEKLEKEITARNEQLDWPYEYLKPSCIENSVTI
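Purified human 12hLO at 150 nM in 25 mM Hepes, 0.01% Triton X-100, pH 7.0, preincubated 15 min at room temperature with compound. Reaction started with 40 uM arachidonic acid, 30 min at room temperature. Hydroperoxide measured by Fe-xylenol orange, 573/405 nm absorbance ratio.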
* = called active by the depositor; ? = inconclusive; . = not tested or not shown; [ ] = dose if it differs, or a comment. Calls come from the whole dose curve; as a rule, active = well fitted curve in the direction sought with a large enough effect; inconclusive = small, poorly fitted or top-dose-only effect, or another doubt; inactive = no such curve, though single readings can be large; an effect the other way counts as inactive or inconclusive. Potency is the fitted concentration of half-maximal effect.

SMILES	VDR inh	Sfp PPTase inh	Glioma ERSR ind	G9a block	12-LOX inh
CCOC(=O)Cn1c2c(c(=N)c3c1CCC3)CCC2	4%	4%	-3%	12%[59 µM]	-1%
C=CCc1cccc2cc(C(=O)O)c(=O)oc12	-1%	13%	-4%	-12%	0%
Cn1c(=O)[nH]c(=O)c2c1nc(NCCc1ccccc1)n2CC(=O)c1ccccc1	.	.	.	.	-3%
Cc1ccc(C)c(S(=O)(=O)c2nnn3c2nc(N2CCCCC2)c2ccccc23)c1	.	.	.	.	2%[6.33 µM]
CC(C)(C)C(=O)Nc1nnc(Cc2ccc(Cl)cc2)s1	.	.	.	.	-10%
Cc1ccccc1C(=O)Oc1cccc(C)c1C	.	.	.	.	-3%
Cc1cccc(N=C2NC(=O)/C(=C/C=C/c3ccco3)S2)c1	?	50µM*	-1%	14µM*	45µM*
CC1=C[C@@H](O)CC(C)(C)[C@@H]1/C=C/C(C)=C/C=C/C(C)=C/C=C/C=C(C)/C=C/C=C(C)/C=C/C1=C(C)C[C@H](O)CC1(C)C	28µM*	50µM*	0%	?	.
CCOC(=O)N1CCN(c2ncnc3c2[nH]c2ccc(OC)cc23)CC1	3%	3%	-3%	15%[2.33 µM]	-23%
COc1cccc(N2CCN(C(=O)c3ccc4c(c3)C(O)CCCCCN4C)CC2)c1 (stereo not drawn)	.	.	.	.	20%
O=c1oc2ccc(Cl)cc2nc1/C=C(\O)c1cccs1	-2%	?	-8%	3.2µM*	-146%
CC1(c2nnc(-c3ccccc3)o2)CC(c2cccc(Cl)c2)=NO1 (stereo not drawn)	-18%	-2%	-4%	-7%[12.7 µM]	?
CCC(CC)C(=O)Nc1ccccc1SCc1cc(=O)n2ccsc2n1	.	.	.	.	25%
Brc1cccc(CNc2nc3ccccc3n2CCN2CCCCC2)c1	5%	1%	-5%	?	?
Cc1ccc(NC2=Nc3ccccc3CS2)cc1	-6%	-15%	-13%	10µM*	357%
N#CC1=C(N)Oc2c(O)cc3ccccc3c2C1c1ccsc1 (stereo not drawn)	-2%	-8%	-5%	4%[59 µM]	45µM*
CN(C)CCN(C(=O)c1ccc2ccccc2c1)c1nc2c(F)cc(F)cc2s1	13%	-3%	0%	50µM*	?
C=CCc1cc(C)ccc1OCCn1ccnc1	-2%	-18%	-6%	8.9µM*	-9%
Cc1ccc(-c2csc(-c3cc4c([nH]c3=O)CC(c3ccccc3)CC4=O)n2)cc1 (stereo not drawn)	3%	.	-5%	2.5µM*	?
Cc1ccc(-n2c(SCC(=O)NCc3ccco3)nc3nc4c(cc3c2=O)COC(C)(C)C4)cc1	-13%	25µM*	1%	?	464%
COc1ccc(CNc2ccc3cc(S(=O)(=O)N4CCCCC4)ccc3n2)cc1	7%	.	-5%	11µM*	?
Cc1oc(C(O)c2ccccc2)nc1C(=O)Nc1ccc2[nH]ccc2c1 (stereo not drawn)	.	.	.	.	-10%[176 µM]
c1ccc(-c2ccccc2OCCOCCN2CCOCC2)cc1	-16%	?	-6%	4µM*	?
COc1ccc(CNC(=O)C2CCCN(c3nnc(C)c4c(C)n(-c5ccc(C)cc5)nc34)C2)cc1 (stereo not drawn)	14%	.	-8%	-30%[59 µM]	7%
Cc1cccc(NC(=O)c2ccc(N(C)C3CCCCC3)c([N+](=O)[O-])c2)n1	-5%	2%	4%	20µM*	?
SMILES	VDR inh	Sfp PPTase inh	Glioma ERSR ind	G9a block	12-LOX inh
CCOC(=O)C1CCN(C(=S)Nc2ccc(S(N)(=O)=O)cc2)CC1	-23%	45µM*	-5%	10µM*	22%
CCOc1ccccc1NC(=S)N1CCN(c2ccc(O)cc2)CC1	-17%	-19%	-3%	35µM*	-22%
O=C(O)c1cccnc1SC1CC(=O)N(c2ccccc2)C1=O (stereo not drawn)	-13%	15%	-5%	56µM*	-9%
N#CC1(NC(=O)COC(=O)c2cc(O)c3ccccc3c2O)CCCCC1	45µM*	.	11%	4.5µM*	.
CC(=C1C(=O)c2ccccc2C1=O)N1CCN(Cc2ccccc2)CC1	-20%	-18%	-3%	?	8%
CC(C)(C)c1cnc(CN2CCCC2c2ccc[nH]2)o1 (stereo not drawn)	.	.	.	.	-5%
COc1cccc(Nc2nc(-c3cccc(N4C(=O)c5ccccc5C4=O)c3)cs2)c1	-8%	15%	-4%	14µM*	?
Oc1ccc(C2C[C@H]3CC[C@@H]2C3)cc1O (stereo partly drawn)	-13%	22µM*	-3%	1µM*	?
Cc1ccc(C2NC(=O)NC3=C2CCc2ccccc23)cc1 (stereo not drawn)	2%	?	1%	10µM*	?
COCCSc1nnc(NC(=O)C2CC(=O)N(c3ccc(OC)cc3)C2)s1 (stereo not drawn)	-6%	29%	-2%	17%[59 µM]	6%
Oc1ccc(-c2cnns2)c(O)c1	-20%	56µM*	-6%	7.1µM*	?
COc1cccc(-c2cncnc2NCc2ccccc2OC)c1	?	3%	-1%	-46%[0.501 µM]	-30%
O=C(CCCN1C(=O)/C(=C\c2cccs2)SC1=S)Nc1ccccn1	-3%	15%	-6%	?	-23%
CC(C)(C)c1cc(CN(CCO)CCO)cc(C(C)(C)C)c1O	?	-9%	-5%	?	16µM*
COc1cc(/C=N/n2c(-c3ccccc3)n[nH]c2=S)cc(OC)c1OC	-6%	-11%	-4%	.	28µM*
CCOC(=O)C1=C(C)OC(N)=C(C#N)C1c1cc(SCC)oc1C (stereo not drawn)	?	11%	-6%	45µM*	-11%
Cc1ccc(S(=O)(=O)N2CCN(C(C)CC(=O)O)CC2)cc1 (stereo not drawn)	7%	?	-5%	28µM*	?
Cc1cccc(NC(=O)Cc2nn(C)c(=O)c3ccccc23)c1C	.	.	.	.	-27%
COCCN=c1scc(C)n1/N=C/C1CC2C=CC1C2 (stereo not drawn)	2%	-7%	8%	50µM*	-4%
COc1ccc(-c2csc(Nc3ccccn3)n2)cc1OC	0%	-28%	-5%	50µM*	?
COc1ccc(-c2nn(Cc3ccccc3)cc2C(=O)N2CCN(c3ncccn3)CC2)cc1OC	7%	.	-4%	?	15%
COc1ccc(/C=C(\C#N)c2nc3ccccc3[nH]2)cc1I	.	.	.	.	6.3µM*
O=C(NCc1ccco1)/C(=C/c1ccco1)NC(=O)c1ccco1	9%	-29%	-5%	40µM*	-18%
O=C1NCc2ccccc2CC12CCN(Cc1ccc(-c3ccccc3)cc1)C2 (stereo not drawn)	.	.	.	.	40µM*
O=C(CCN1C(=O)/C(=C\C=C\c2ccccc2)SC1=S)Nc1ccc(C(=O)O)cc1	?	?	19%	32µM*	32µM*
CC(Sc1nnc(N2CCOCC2)n1-c1cccc(F)c1)C(=O)c1ccc(Br)cc1 (stereo not drawn)	.	.	.	.	2%
COCC(C)NC(C(=O)Nc1cccc(C(C)=O)c1)c1ccccc1 (stereo not drawn)	8%	25%	-1%	16%	1%
